This note sets out measurements from PubChem BioAssay AID1851 (National Center for Advancing Translational Sciences (NCATS), 2009).

Structures are written as SMILES. In all, about 16,000 compounds went through this assay and about 5,100 (32%) were called active. About 25% were inconclusive and are not listed. This is one part of the list. Unmarked numbers belong to inactive results. Calls follow the shape of the dose curve; as a rule, active = well fitted curve in the direction sought with a large enough effect; inconclusive = small, poorly fitted or top-dose-only effect, or effect the other way; inactive = no such curve, though single readings can be large or run the other way.
% is scaled to controls: 0 for no effect and ±100 for the full control effect.

Cytochrome P450 3A4 (Homo sapiens), sequence (P08684 whole entry, looked up): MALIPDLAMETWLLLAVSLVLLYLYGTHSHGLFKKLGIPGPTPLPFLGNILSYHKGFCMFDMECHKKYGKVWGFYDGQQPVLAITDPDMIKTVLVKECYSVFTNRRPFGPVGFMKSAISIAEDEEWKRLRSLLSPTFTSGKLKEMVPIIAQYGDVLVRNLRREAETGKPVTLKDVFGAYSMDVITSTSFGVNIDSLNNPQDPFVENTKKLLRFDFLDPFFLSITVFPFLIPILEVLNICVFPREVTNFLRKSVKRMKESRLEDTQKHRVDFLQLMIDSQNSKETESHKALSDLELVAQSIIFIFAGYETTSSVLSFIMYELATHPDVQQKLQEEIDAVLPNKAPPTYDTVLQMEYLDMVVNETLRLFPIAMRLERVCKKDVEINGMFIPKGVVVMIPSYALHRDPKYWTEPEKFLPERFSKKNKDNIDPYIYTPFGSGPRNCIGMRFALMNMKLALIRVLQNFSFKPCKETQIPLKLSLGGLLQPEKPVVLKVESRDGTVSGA

The assay concerns the target Cytochrome P450 3A4 (Homo sapiens) (UniProt P08684). Briefly: Cytochrome panel assay with activity outcomes. The settings on record: recombinant CYP, pro-luciferin dealkylation, luminescence, p450-cyp3a4; series mostly up to 57.1 µM; activity, negative = inhibition: at the top concentration.
For the compound `N[C@@H]1[C@@H]2[C@@H]3C[C@H]4N(CC[C@@]14C(=O)C(=O)O)CC3=CCO[C@@H]2CC(=O)O`, the activity, negative = inhibition was -11.7% [at 11.4 µM].

In the case of `COc1ccc2[nH]c(-c3ccccc3)c(CCNC(C)=O)c2c1`, the AC50 is 12.6 µM (active). Consider `COc1ccc(N2CCN(Cc3nc4c(c(=O)[nH]c(=O)n4C)n3CCCc3ccccc3)CC2)cc1`, for which the AC50 is 2.24 µM (active).

With `COC(=O)[C@@]1(Cc2ccccc2)[C@H]2c3cc(C(=O)N4CCCC4)n(Cc4c(CO)[nH]cc(C)c4=O)c3C[C@H]2CN1C(=O)c1ccccc1`, the AC50 is 2.51 µM (active). On the same count and under the same terms, then `O=S(=O)(c1cccc(-c2nnc(-c3ccc(Br)cc3)o2)c1)N1CCCCCC1`, with 3.55 µM (active); and `CCCN1CC=C2C(C#N)=C(N)C(C#N)(C#N)C(c3cc(OC)ccc3OC)C2C1` (stereo unspecified), with 2 µM (active). Take `O=C(CCc1ccccc1)NNC(=S)NC(=O)c1ccccc1`: the activity, negative = inhibition is 7% [at 2.29 µM]. As for `CCC(C)(C(=O)NC1CCCC1)N(Cc1ccco1)C(=O)c1ccccn1` (stereo unspecified), the AC50 was 8.91 µM (active). With `CC(Cc1ccccc1)NC(=O)CSc1nc2nc3c(cc2c(=O)n1-c1ccccc1)COC(C)(C)C3` (stereo unspecified), the AC50 is 7.94 µM (active). As for `COc1ccccc1C/C(N)=N/OC(=O)c1ccc(C)c([N+](=O)[O-])c1`, the AC50 was 10 µM (active). As to `NCCSc1nc2ccccc2s1`, the AC50 was 3.16 µM (active). For `COCCn1c(=O)c(CCc2ccccc2)nc2cnc(OC)nc21`, the half-maximal activity concentration (AC50) was 12.6 µM (active). Consider `O=C1OCc2cccc3cccc1c23`, for which the “activity, negative = inhibition” value was 10.8%. Consider `CCCS(=O)(=O)N1CCCC(C(=O)NCC2CCCO2)C1` (stereo unspecified), for which the “activity, negative = inhibition” value was 1.91%. Still for that read-out and setting: with `CC/C(O)=C(\C#N)c1nnc2n1CCCCC2` the figure was 9.11%. Turning to `CC(C)CN1CC2(CCN(C(=O)c3cccc(F)c3)CC2)C1`, the “activity, negative = inhibition” value was 8.57%. Take `Cc1cccc(NC(=O)CCS(=O)(=O)c2cccc3nsnc23)c1C`: the activity, negative = inhibition is -25.6% [at 2.29 µM].

In the case of `Cc1cc2nc(-c3ccc(SCC(=O)N4CCc5ccccc54)nc3)[nH]c2cc1C`, the activity, negative = inhibition is -3.98% [at 2.29 µM].

With `CCOC(=O)c1cnn(-c2cc(Oc3ccccc3)ncn2)c1N`, the “activity, negative = inhibition” value was 19%. Same read-out and setting: then `CCN1C(=O)C(O)(C2COC(C)(C)CC2=O)c2ccccc21` (stereo unspecified), with -1.6%.

With `CC(C)n1c(N2CCN(C(=O)Nc3ccccc3)CC2)nc2ccccc21`, the “activity, negative = inhibition” value was -29.4%. Regarding `CCSc1nnc(-c2ccccc2NC(C)=O)c(=O)[nH]1`, the “activity, negative = inhibition” value was 13.7%.

For `CCCn1nc(Oc2nc(NCC)nc(NCC)n2)ccc1=O`, the “activity, negative = inhibition” value was -15%. As to `C[N+](C)(C)CCCSc1nc2ccccc2[nH]1`, the activity, negative = inhibition is 4.86% [at 11.4 µM]. In the case of `CCCCC(=O)Nc1nnc(SCC(=O)NC2CCCC2)s1`, the activity, negative = inhibition is -12.4% [at 2.29 µM]. Regarding `CCc1cccc2nc3c(c([Si](C)(C)C)c12)Cn1c-3cccc1=O`, the AC50 was 12.6 µM (active). On to `COc1ccc(-c2nc3cnc(N4CCN(C)CC4)nc3n(C)c2=O)cc1`, for which the “activity, negative = inhibition” value is 18.8%.

As to `CN(C)C(=O)CCc1nc(-c2ccc(C(C)(C)C)cc2)no1`, the “activity, negative = inhibition” value was -18.2%. With `O=C(CCCN1C(=O)C2C3C=CC(C3)C2C1=O)N1CCN(c2ccccc2)CC1` (stereo unspecified), the AC50 is 0.794 µM (active). As to `Cc1c(NC(C)C)c(=O)n(-c2ccccc2)n1C`, the activity, negative = inhibition was -9.46% [at 25.6 µM].

As to `Cc1ccc(OCCNC(=O)c2cc(-n3cnnc3)ccc2Cl)cc1C`, the AC50 is 7.94 µM (active). For `Cc1[nH]n(-c2ccc(S(=O)(=O)O)cc2)c(=O)c1N=Nc1ccccc1`, the activity, negative = inhibition was 1.46% [at 11.4 µM]. Same read-out and setting: then `Cn1cccc1CC(=O)N/N=C\c1cccs1`, with 3.8% [at 2.29 µM]. `O=C(O)[C@H]1C[C@H](C(=O)O)N1`: the “activity, negative = inhibition” value is -4.9%.

Turning to `O=C(CSc1nnc(SCc2cccc3ccccc23)s1)c1ccc2c(c1)OCO2`, the AC50 was 2.82 µM (active).

In the case of `O=C(NNc1nc2ccccc2s1)c1ccccc1F`, the “activity, negative = inhibition” value is -13.7%. Still for that read-out and setting: then `N=C(N)c1ccccc1`, with 3.54%; and `O=C(N/N=C/c1ccc2cccc(OCc3ccccc3)c2n1)c1ccc(Br)cc1`, with -19% [at 2.29 µM]; and `CCCCCCC/C=C\CCCCCCCCC(=O)O`, with -7.01%. Take `FC(F)(F)c1ccccc1-c1nccc(NCc2cccs2)n1`: the AC50 was 2 µM (active). Take `Cc1c(Cl)c([N+](=O)[O-])nn1Cc1ccc(C(=O)N/N=C\c2cccc(Br)c2)o1`: the AC50 was 3.98 µM (active). For `Cc1nnc(NC(=O)c2cccc(NC(=O)C(C)C)c2)s1`, the “activity, negative = inhibition” value is 1.57%. With `COC(=O)c1sccc1NC(=O)CN(C)NS(=O)(=O)c1ccc(F)cc1`, the “activity, negative = inhibition” value is 3.97%. Consider `COC(=O)[C@H]1C[C@@H]1[C@H](NC(=O)Oc1ccc(F)cc1)c1ccccc1`, for which the AC50 is 15.8 µM (active). On to `COc1ccc(OC)c(NC(=O)c2cc3n(n2)C(C(F)(F)F)CC(c2ccc4c(c2)OCO4)N3)c1` (stereo unspecified), for which the AC50 was 3.98 µM (active). The same measure, in the same setting: with `COc1ccc(CCNC(=O)c2ccccc2NC(=O)c2ccco2)cc1OC` the figure was 7.08 µM (active); with `CCOc1ccccc1Nc1nc(-c2sc(NC(=O)c3ccccc3)nc2C)cs1`, 7.94 µM (active). The same measure, in the same setting: then `Cc1ccc(SCCNC(=O)c2ccc(C)c(S(=O)(=O)Nc3ccccc3C)c2)cc1`, with 0.631 µM (active). Take `CC(C)(C)N1C(=O)[C@@H]2[C@H]3C(=CC[C@H]2C1=O)C(=O)[C@H]1O[C@H]1[C@H]3O`: the “activity, negative = inhibition” value was -4.13% [at 11.4 µM].

In the case of `Cc1cc(N2CCN(C)CC2)n2nc(-c3ccc(Cl)cc3)nc2n1`, the “activity, negative = inhibition” value was -14.4% [at 11.4 µM]. Take `COc1ccc(N2CCN(C(CNC(=O)C3CCCCC3)c3cccnc3)CC2)cc1` (stereo unspecified): the half-maximal activity concentration (AC50) is 4.47 µM (active). In the case of `CCn1c(C)c(/C=N/Nc2nc3ccccc3s2)c2ccccc21`, the AC50 was 8.91 µM (active). As for `Cc1nn2c3c(cnc2c1-c1ccccc1)C(=O)CC(c1ccccc1)C3` (stereo unspecified), the “activity, negative = inhibition” value was -7.16%. On the same count and under the same terms, then `Clc1ccccc1NN(Cc1ccccn1)c1ccccc1Cl`, with -2.68% [at 11.4 µM].

Consider `O=C(CN1CCN(CC(=O)Nc2ccccc2Cl)CC1)Nc1ccc2c(c1)OCCO2`, for which the AC50 was 14.1 µM (active). Take `CCOC(=O)c1ccc(-c2ccc(CO)o2)cc1`: the activity, negative = inhibition is 1.82% [at 2.29 µM]. As for `COC(=O)N1CCC2(CC1)CN(c1cccc(-c3ccccc3)c1)C2`, the “activity, negative = inhibition” value was 4.17%. As for `CCC(C)c1ccc(Nc2ncccc2C#N)cc1` (stereo unspecified), the activity, negative = inhibition is -6.67% [at 2.29 µM]. Regarding `CCCCCC/C(C)=C1/SC(=S)NC1=O`, the activity, negative = inhibition is -11.2% [at 2.29 µM]. For the compound `CN(CCO)c1nc(N)c2c(N)nc3c(c2c1C#N)CC(=O)N3C1CCCC1`, the concentration at half-maximal activity (AC50) is 10 µM (active). Still for that read-out and setting: then `CC(=O)NC1C(OCCOc2ccc(Cl)cc2Cl)OC(COC(C)=O)C(OC(C)=O)C1OC(C)=O` (stereo unspecified), with 14.1 µM (active). `N[C@H](C(=O)O)c1ccc(C(=O)O)c(O)c1`: the “activity, negative = inhibition” value is -8.41%.

`CCCS(=O)(=O)N1CCCC(C(=O)NCCN2CCOCC2)C1` (stereo unspecified): the activity, negative = inhibition was 0.644% [at 11.4 µM]. In the case of `CC1CCCN(C/C=C/c2ccccc2[N+](=O)[O-])C1` (stereo unspecified), the “activity, negative = inhibition” value was 0.0233%. Same read-out and setting: with `CC1CCN(CCOc2cc(Cl)ccc2Cl)CC1` the figure was 2.39%.

On to `CC(C)Cn1c(C(C)C)nc([N+](=O)[O-])c1S(=O)(=O)c1ccc(F)cc1`, for which the AC50 is 4.47 µM (active). `CCNCCCNCCCNCCCNCC`: the “activity, negative = inhibition” value is -3.22%. Turning to `O=c1[nH]c(=S)c2[nH]c(=O)n(-c3ccccc3)c2[nH]1`, the activity, negative = inhibition was -9.23% [at 11.4 µM]. For the compound `COc1ccc(CNC(=O)C2CC(c3ccc(OC)cc3)=NO2)cc1` (stereo unspecified), the “activity, negative = inhibition” value is 2.43%. On to `COc1ccc(NC(=O)c2cccs2)c([N+](=O)[O-])c1`, for which the AC50 is 14.1 µM (active). `NC1=NC2(CCCCC2)N=C(Nc2ccc(F)cc2F)N1`: the “activity, negative = inhibition” value was -29.4%. With `CCCC(=O)Nc1nc(C(=O)OCC)cs1`, the “activity, negative = inhibition” value was -13.8%. For `CC(=O)OC[C@@H]1O[C@H](CCO/N=C(\C)CCC(=O)OC[C@@H]2O[C@H](C#Cc3ccccc3)C=C[C@@H]2Oc2ccc(C)cc2)C=C[C@@H]1OC(C)=O`, the AC50 was 3.16 µM (active).

For the compound `CCOc1c2ccc(C(=O)NCc3ccc4c(c3)OCO4)cc2nn1CC`, the “activity, negative = inhibition” value was 14.3% [at 2.29 µM].

With `COc1cccc(Cn2c(=O)c(-c3cccs3)nc3cnc(OC)nc32)c1`, the AC50 was 3.98 µM (active). For `COc1ccc(C(=O)NNC(=O)CSc2nnc(COc3ccc4ccccc4c3)n2C)cc1`, the AC50 was 0.501 µM (active). Turning to `Cc1ccc(NC(=O)CCN2C(=O)c3ccncc3C2=O)cc1`, the half-maximal activity concentration (AC50) was 8.91 µM (active). Consider `O=C(O)[C@@H]1CCCN1`, for which the activity, negative = inhibition is -4.77% [at 11.4 µM]. With `c1ccc2c(Nc3ccncc3)nc(-c3ccc4c(c3)OCO4)nc2c1`, the concentration at half-maximal activity (AC50) was 0.501 µM (active). Take `O=C1CCC(c2ccc(-n3ccnc3)cc2)=NN1`: the AC50 was 1.58 µM (active). With `COc1ccc2[nH]cc(CCNc3ncnc4ccc(-c5ccoc5)cc34)c2c1`, the AC50 is 3.98 µM (active). Still for that read-out and setting: then `Cc1ccccc1-c1cncnc1Nc1ccccc1`, with 0.631 µM (active). With `O=C(NCCc1ccccc1)c1noc2c1CCc1ccccc1-2`, the activity, negative = inhibition was -2.2% [at 2.29 µM].

In the case of `CCOC(=O)N/N=C1/C[C@@H](O)[C@@H](O)[C@@H]2[C@@H]3C(=O)N([C@@H](C)c4ccccc4)C(=O)[C@H]3CC[C@H]12`, the activity, negative = inhibition was -23.4% [at 11.4 µM]. For the compound `FC(F)(F)c1ccc(N2CCOCC2)c(Nc2nc3ccccc3n3cnnc23)c1`, the half-maximal activity concentration (AC50) was 22.4 µM (active). With `CCS(=O)(=O)c1ccc(O)c(NC(=O)Nc2ccccc2)c1`, the “activity, negative = inhibition” value is -25.1%. On to `COc1ccc(-c2nc3cnc(N4CCNCC4)nc3n(C3CC3)c2=O)cc1`, for which the half-maximal activity concentration (AC50) is 10 µM (active). In the case of `C[N+]1(CCC(=O)c2ccco2)CC2CCC(CC2)C1` (stereo unspecified), the “activity, negative = inhibition” value is 1.47% [at 11.4 µM]. In the case of `COCc1nnc(NC(=O)c2ccc(S(=O)(=O)N3CCCCCC3)cc2)o1`, the “activity, negative = inhibition” value was -17.3%. On the same count and under the same terms, with `CC(=O)Nc1ccc(C#Cc2ccc(NC(C)=O)cc2)cc1` the figure was -11.2%.

In the case of `Nc1nc(N)c(CCCCc2ccccc2)c(N)n1`, the activity, negative = inhibition was 5.2% [at 11.4 µM].

One may read the AC50 as the concentration at which the activity in the assay is half-maximal.
